# Measurements taken from PubChem BioAssay (EPA / NIEHS).
# Calls of active or inactive are those of the source. Rule for the calls: active = hit-call score of the fitted dose curve at least 0.9, where 1 is the maximum; inconclusive = response in the unintended direction; inactive = score below 0.9.
# Tested on: rat Monoamine Oxidase, MAO-A, Central (MAOAC), gene 29253
# Experiment: NVS_ENZ_rMAOAC: NovaScreen (NVS) Enzymatic Assay for rat Monoamine Oxidase, MAO-A, Central (MAOAC) (AID 2283243);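 note: potency refers to inhibition seen as signal drop below DMSO baseline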
# Procedure, shortened: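 Rat brain tissue extract served as the cell-free enzyme source; activity was measured by radiometric scintillation counting 1.5 hours after compound addition. Loss of signal relative to DMSO baseline indicated inhibition; primary screen at 25 uM in duplicate.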
SMILES,AC50,outcome
CC(=O)Nc1ccc(C(=O)CCl)cc1,5.58 µM (active),
O=[N+]([O-])c1ccc(O)cc1C(F)(F)F,21.1 µM (active),
CCCCCCCCCCCCCCCCO,,inactive
CC=Cc1ccc(OCC)c(O)c1,20.3 µM (active),
c1ccc2cc3ccccc3cc2c1,25 µM (active),
Oc1cccc2c(O)cccc12,25 µM (active),
O=C1OC2(c3ccccc31)c1cc(I)c(O)c(I)c1Oc1c2cc(I)c(O)c1I,0.828 µM (active),
Cc1ccc2sc3cccc(C)c3c2c1,,inactive
Oc1cccc2ccccc12,15.4 µM (active),
O=C(c1ccccc1)c1ccc(O)cc1O,21 µM (active),
Nc1ccc(Oc2cccc(Oc3ccc(N)cc3)c2)cc1,22.7 µM (active),
CC(=O)CCc1ccc(O)cc1,17.5 µM (active),
Cc1c(Cl)c(=O)oc2cc(O)ccc12,12.2 µM (active),
O=c1c2ccccc2oc2ccccc12,7.58 µM (active),
O=C1c2ccccc2C(=O)c2c(O)ccc(O)c21,18.3 µM (active),
CC=Cc1ccc(OC)c(OC)c1,17.2 µM (active),
CCN(CC)c1ccc2c(C)cc(=O)oc2c1,8.36 µM (active),

SMILES,AC50,outcome
Nc1ccc(Cl)c([N+](=O)[O-])c1,12.8 µM (active),
CCNc1nc(N)nc(Cl)n1,37.6 µM (active),
c1ccc2c(c1)[nH]c1ccccc12,16.7 µM (active),
Cc1cc(C)c(C=O)c(C)c1,19.9 µM (active),
CCCCCCCCCCCCCCCC[N+](C)(C)Cc1ccccc1,,inactive
Cc1ccc(N)c([N+](=O)[O-])c1,8.62 µM (active),
CN1CN(C)CN(C)C1,,inactive
CC(=O)Nc1ccc(N=Nc2cc(C)ccc2O)cc1,0.0709 µM (active),
c1ccc2c(c1)ccc1ncccc12,2.35 µM (active),
COC(=O)c1ccccc1C(=O)O,,inactive
CNNCc1ccc(C(=O)NC(C)C)cc1,18 µM (active),
CCOc1ccc(NC(N)=O)cc1,16.6 µM (active),
O=C1c2ccccc2C(=O)c2c(Cl)cccc21,3.72 µM (active),
Oc1ccc(Nc2ccccc2)cc1,17.7 µM (active),
COc1ccc2nc(N)sc2c1,9.33 µM (active),
C=Cc1cccc(C)c1,,inactive
